Measurements: article PMC8384837, “Expanding the binding specificity for RNA recognition by a PUF domain”

Legend:
Assay in all cases: yeast three-hybrid, YBZ-1, SC-Leu-His + 0.5 mM 3-AT, 4 days
Conditions in all cases: tags: N-Gal4 AD-HA kept; label: inside an RPR1-promoter hybrid RNA with tandem MS2 sites; ssRNA
[1] = biological target: PUM1 PUF domain R5-NIL (Homo sapiens, UniProt Q14671 828-1176, C1007N;R1008I;Q1011L)
How it was run: (§1)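 Pumilio-1 PUF domain libraries, randomized (NNK) at the three base-contacting residues of each repeat, were co-expressed with matching RNA elements from a centromeric plasmid in strain YBZ-1 (LexA–MS2 coat fusion, HIS3 reporter). Transformants were plated on SC-Leu (input) and SC-Leu-His + 0.5 mM 3-AT (selection) for four days, and repeat regions were PCR-amplified and Illumina-sequenced. The interaction score is the log2 change in variant frequency from input to selection, with pseudocount 1 where absent.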

[2] = biological target: PUM1 PUF domain R1-RGC (Homo sapiens, UniProt Q14671 828-1176, S863R;R864G;Q867C)
How it was run: as §1

[3] = biological target: PUM1 PUF domain R5-RAV (Homo sapiens, UniProt Q14671 828-1176, C1007R;R1008A;Q1011V)
How it was run: as §1

[4] = biological target: PUM1 PUF domain R5-KQC (Homo sapiens, UniProt Q14671 828-1176, C1007K;R1008Q;Q1011C)
How it was run: as §1

[5] = biological target: PUM1 PUF domain R3-IFS (Homo sapiens, UniProt Q14671 828-1176, C935I;R936F;Q939S)
How it was run: as §1

[6] = biological target: PUM1 PUF domain R3-QRS (Homo sapiens, UniProt Q14671 828-1176, C935Q;Q939S)
How it was run: as §1

[7] = biological target: PUM1 PUF domain R3-ART (Homo sapiens, UniProt Q14671 828-1176, C935A;Q939T)
How it was run: as §1

[8] = biological target: PUM1 PUF domain R3-RAG (Homo sapiens, UniProt Q14671 828-1176, C935R;R936A;Q939G)
How it was run: as §1

[9] = biological target: PUM1 PUF domain R2-RRC (Homo sapiens, UniProt Q14671 828-1176, N899R;Y900R;Q903C)
How it was run: as §1

[10] = biological target: PUM1 PUF domain R7-RGW (Homo sapiens, UniProt Q14671 828-1176, S1079R;N1080G;E1083W)
How it was run: as §1

[11] = biological target: PUM1 PUF domain R4-GSQ (Homo sapiens, UniProt Q14671 828-1176, N971G;H972S)
How it was run: as §1

[12] = biological target: PUM1 PUF domain R4-VFP (Homo sapiens, UniProt Q14671 828-1176, N971V;H972F;Q975P)
How it was run: as §1

[13] = biological target: PUM1 PUF domain R4-WFG (Homo sapiens, UniProt Q14671 828-1176, N971W;H972F;Q975G)
How it was run: as §1

[14] = biological target: PUM1 PUF domain R5-EFW (Homo sapiens, UniProt Q14671 828-1176, C1007E;R1008F;Q1011W)
How it was run: as §1

[15] = biological target: PUM1 PUF domain R8-RWP (Homo sapiens, UniProt Q14671 828-1176, N1122R;Y1123W;Q1126P)
How it was run: as §1

[16] = biological target: PUM1 PUF domain R8-PYL (Homo sapiens, UniProt Q14671 828-1176, N1122P;Q1126L)
How it was run: as §1

[17] = biological target: PUM1 PUF domain R8-RYN (Homo sapiens, UniProt Q14671 828-1176, N1122R;Q1126N)
How it was run: as §1

[18] = biological target: PUM1 PUF domain R8-LFG (Homo sapiens, UniProt Q14671 828-1176, N1122L;Y1123F;Q1126G)
How it was run: as §1

[19] = biological target: PUM1 PUF domain R5-VYF (Homo sapiens, UniProt Q14671 828-1176, C1007V;R1008Y;Q1011F)
How it was run: as §1

[20] = biological target: PUM1 PUF domain R4-GPN (Homo sapiens, UniProt Q14671 828-1176, N971G;H972P;Q975N)
How it was run: as §1

Chain of PUM1 PUF domain R1-RGC (Q14671 828-1176 S863R/R864G/Q867C): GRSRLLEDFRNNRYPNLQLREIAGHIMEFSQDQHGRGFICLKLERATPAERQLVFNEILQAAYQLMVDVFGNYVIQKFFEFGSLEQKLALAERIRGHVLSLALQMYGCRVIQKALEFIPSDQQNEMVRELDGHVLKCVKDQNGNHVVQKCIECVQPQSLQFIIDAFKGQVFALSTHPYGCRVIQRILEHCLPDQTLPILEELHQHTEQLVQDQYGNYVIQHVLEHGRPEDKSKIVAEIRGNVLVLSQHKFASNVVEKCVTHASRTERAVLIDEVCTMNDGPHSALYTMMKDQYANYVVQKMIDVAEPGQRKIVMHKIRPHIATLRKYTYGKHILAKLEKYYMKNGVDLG
Chain of PUM1 PUF domain R8-LFG (Q14671 828-1176 N1122L/Y1123F/Q1126G): as the sequence (Q14671 828-1176 S863R/R864G/Q867C) above, with R36S, G37R, C40Q, N295L, Y296F, Q299G counted along it
Chain of PUM1 PUF domain R3-QRS (Q14671 828-1176 C935Q/Q939S): as the sequence (Q14671 828-1176 S863R/R864G/Q867C) above, with R36S, G37R, C40Q, C108Q, Q112S counted along it
Chain of PUM1 PUF domain R4-WFG (Q14671 828-1176 N971W/H972F/Q975G): as the sequence (Q14671 828-1176 S863R/R864G/Q867C) above, with R36S, G37R, C40Q, N144W, H145F, Q148G counted along it
Chain of PUM1 PUF domain R4-VFP (Q14671 828-1176 N971V/H972F/Q975P): as the sequence (Q14671 828-1176 S863R/R864G/Q867C) above, with R36S, G37R, C40Q, N144V, H145F, Q148P counted along it
Chain of PUM1 PUF domain R4-GPN (Q14671 828-1176 N971G/H972P/Q975N): as the sequence (Q14671 828-1176 S863R/R864G/Q867C) above, with R36S, G37R, C40Q, N144G, H145P, Q148N counted along it
Chain of PUM1 PUF domain R5-KQC (Q14671 828-1176 C1007K/R1008Q/Q1011C): as the sequence (Q14671 828-1176 S863R/R864G/Q867C) above, with R36S, G37R, C40Q, C180K, R181Q, Q184C counted along it
Chain of PUM1 PUF domain R3-RAG (Q14671 828-1176 C935R/R936A/Q939G): as the sequence (Q14671 828-1176 S863R/R864G/Q867C) above, with R36S, G37R, C40Q, C108R, R109A, Q112G counted along it
Chain of PUM1 PUF domain R5-VYF (Q14671 828-1176 C1007V/R1008Y/Q1011F): as the sequence (Q14671 828-1176 S863R/R864G/Q867C) above, with R36S, G37R, C40Q, C180V, R181Y, Q184F counted along it
Chain of PUM1 PUF domain R2-RRC (Q14671 828-1176 N899R/Y900R/Q903C): as the sequence (Q14671 828-1176 S863R/R864G/Q867C) above, with R36S, G37R, C40Q, N72R, Y73R, Q76C counted along it

“GGCUAGAACUAGUGGAUCCCCCGGCGCCCGGCGGCUCGAGCCCGGGUAAGUGUUAAUAGUCUGCAUGCCGCCGGGCGCCAUGCCUGCAGGUCGACUCUAGAAAACAUG” was tested, and the binding signal [1] was 3.18 log2 enrichment (interaction score).

In the case of “GGCUAGAACUAGUGGAUCCCCCGGCGCCCGGCGGCUCGAGCCCGGGUAAGUGUAAAUUGUCUGCAUGCCGCCGGGCGCCAUGCCUGCAGGUCGACUCUAGAAAACAUG”, the binding signal [2] is reported as 2.07 log2 enrichment (interaction score).

With “GGCUAGAACUAGUGGAUCCCCCGGCGCCCGGCGGCUCGAGCCCGGGUAAGUGUAAAUGGUCUGCAUGCCGCCGGGCGCCAUGCCUGCAGGUCGACUCUAGAAAACAUG” the binding signal [2] was 1.27 log2 enrichment (interaction score).

“GGCUAGAACUAGUGGAUCCCCCGGCGCCCGGCGGCUCGAGCCCGGGUAAGUGUCAAUAGUCUGCAUGCCGCCGGGCGCCAUGCCUGCAGGUCGACUCUAGAAAACAUG” was tested, and the binding signal [3] was 2.94 log2 enrichment (interaction score) and the binding signal [4] was 3.25 log2 enrichment (interaction score).

In the case of “GGCUAGAACUAGUGGAUCCCCCGGCGCCCGGCGGCUCGAGCCCGGGUAAGUGUAAGUAGUCUGCAUGCCGCCGGGCGCCAUGCCUGCAGGUCGACUCUAGAAAACAUG”, the binding signal [5] is reported as 5.56 log2 enrichment (interaction score) and the binding signal [6] is reported as 2.75 log2 enrichment (interaction score).

For “GGCUAGAACUAGUGGAUCCCCCGGCGCCCGGCGGCUCGAGCCCGGGUAAGUGUAAAUCGUCUGCAUGCCGCCGGGCGCCAUGCCUGCAGGUCGACUCUAGAAAACAUG”, the binding signal [2] was 3.36 log2 enrichment (interaction score).

With “GGCUAGAACUAGUGGAUCCCCCGGCGCCCGGCGGCUCGAGCCCGGGUAAGUGUAAUUAGUCUGCAUGCCGCCGGGCGCCAUGCCUGCAGGUCGACUCUAGAAAACAUG” the binding signal [7] was 0.34 log2 enrichment (interaction score), the binding signal [8] was 3.75 log2 enrichment (interaction score) and the binding signal [6] was 2.68 log2 enrichment (interaction score).

“GGCUAGAACUAGUGGAUCCCCCGGCGCCCGGCGGCUCGAGCCCGGGUAAGUGUAAAGAGUCUGCAUGCCGCCGGGCGCCAUGCCUGCAGGUCGACUCUAGAAAACAUG” was tested, and the binding signal [9] was 2.42 log2 enrichment (interaction score).

With “GGCUAGAACUAGUGGAUCCCCCGGCGCCCGGCGGCUCGAGCCCGGGUAAGUUUAAAUAGUCUGCAUGCCGCCGGGCGCCAUGCCUGCAGGUCGACUCUAGAAAACAUG” the binding signal [10] was 3.68 log2 enrichment (interaction score).

With “GGCUAGAACUAGUGGAUCCCCCGGCGCCCGGCGGCUCGAGCCCGGGUAAGUGUAUAUAGUCUGCAUGCCGCCGGGCGCCAUGCCUGCAGGUCGACUCUAGAAAACAUG” the binding signal [11] was 0.64 log2 enrichment (interaction score), the binding signal [12] was 3.78 log2 enrichment (interaction score) and the binding signal [13] was 2.4 log2 enrichment (interaction score).

“GGCUAGAACUAGUGGAUCCCCCGGCGCCCGGCGGCUCGAGCCCGGGUAAGUGUGAAUAGUCUGCAUGCCGCCGGGCGCCAUGCCUGCAGGUCGACUCUAGAAAACAUG” was tested, and the binding signal [14] was 4.12 log2 enrichment (interaction score).

“GGCUAGAACUAGUGGAUCCCCCGGCGCCCGGCGGCUCGAGCCCGGGUAAGCGUAAAUAGUCUGCAUGCCGCCGGGCGCCAUGCCUGCAGGUCGACUCUAGAAAACAUG” was tested, and the binding signal [15] was 5 log2 enrichment (interaction score), the binding signal [16] was 3.48 log2 enrichment (interaction score) and the binding signal [17] was 6.46 log2 enrichment (interaction score). For the same sequence, the binding signal [18] was 2.38 log2 enrichment (interaction score).

With “GGCUAGAACUAGUGGAUCCCCCGGCGCCCGGCGGCUCGAGCCCGGGUAAGUGUACAUAGUCUGCAUGCCGCCGGGCGCCAUGCCUGCAGGUCGACUCUAGAAAACAUG” the binding signal [11] was 3.24 log2 enrichment (interaction score).

In the case of “GGCUAGAACUAGUGGAUCCCCCGGCGCCCGGCGGCUCGAGCCCGGGUAAGUGUAAAUAGUCUGCAUGCCGCCGGGCGCCAUGCCUGCAGGUCGACUCUAGAAAACAUG”, the binding signal [15] is reported as 3.02 log2 enrichment (interaction score), the binding signal [7] is reported as 3.43 log2 enrichment (interaction score) and the binding signal [14] is reported as 4.47 log2 enrichment (interaction score). The binding signal [16] was 2.9 log2 enrichment (interaction score), the binding signal [17] was 5.13 log2 enrichment (interaction score) and the binding signal [18] was 1.28 log2 enrichment (interaction score). For the same sequence, the binding signal [19] was 2.44 log2 enrichment (interaction score), the binding signal [20] was 3.62 log2 enrichment (interaction score) and the binding signal [13] was 1.81 log2 enrichment (interaction score).
